# Results as given in the supplement of paper PMC9023506.
# Where a name gives a salt, the structure may show the parent alone.
# Test system: Danio rerio larvae (5 dpf)
# Experiment: optomotor response to blue moving lines, difference vs DMSO (percentage points (treated minus DMSO)); higher = more of the behaviour than the DMSO vehicle control
# Settings: 10 µM; exposure time: 3 h pre-incubation + 3 h imaging
# Protocol: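 5-dpf wild-type zebrafish larvae were imaged in 96-well plates. They were treated with 190 Tocris FDA-approved drugs at 10 µM (1 µl/ml DMSO) for 3 h before and 3 h during imaging at 28.5 °C, 48 larvae per drug. Automated image analysis gave % time moving and optomotor responses. Values are drug group mean minus DMSO vehicle mean (n=844), in percentage points, for 10 behaviours.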
row,Structure (SMILES),optomotor response to blue moving lines
1,CN1C[C@H](C(=O)N[C@]2(C)O[C@@]3(O)[C@@H]4CCCN4C(=O)[C@H](Cc4ccccc4)N3C2=O)C[C@@H]2c3cccc4[nH]cc(c34)C[C@H]21 [Dihydroergotamine mesylate],12.8
2,Cc1cccc([C@H](C)c2c[nH]cn2)c1C [Dexmedetomidine hydrochloride],-12.4
3,O=c1[nH]c2ccccc2n1C1CCN(CCCC(c2ccc(F)cc2)c2ccc(F)cc2)CC1 [Pimozide],-7.76
4,CC(C)C[C@H]1C(=O)N2CCC[C@H]2[C@]2(O)O[C@](NC(=O)[C@@H]3C=C4c5cccc6[nH]c(Br)c(c56)C[C@H]4N(C)C3)(C(C)C)C(=O)N12 [Bromocriptine mesylate],-29.3
5,N[C@@H]1C[C@H]1c1ccccc1 [Tranylcypromine hydrochloride],13.5
6,C=CCN1C[C@H](C(=O)N(CCCN(C)C)C(=O)NCC)C[C@@H]2c3cccc4[nH]cc(c34)C[C@H]21 [Cabergoline],-0.85
7,C=C1C[C@@H]2[C@H](CC[C@]3(C)C(=O)CC[C@@H]23)[C@@]2(C)C=CC(=O)C=C12 [Exemestane],-2.19
8,COc1cc2c(cc1OC)C1CC(=O)C(CC(C)C)CN1CC2 (configuration not stated) [Tetrabenazine],-7.81
9,COc1ccc(C(CN(C)C)C2(O)CCCCC2)cc1 (configuration not stated) [Venlafaxine hydrochloride],3.9
10,CCN(C)C(=O)Oc1cccc([C@H](C)N(C)C)c1 [Rivastigmine tartrate],1.1
11,CC[C@@H](C(N)=O)N1CCCC1=O [Levetiracetam],6.19
12,CC(O)(CS(=O)(=O)c1ccc(F)cc1)C(=O)Nc1ccc(C#N)c(C(F)(F)F)c1 (configuration not stated) [Bicalutamide],-16.6
